Reference: PubChem BioAssay (NCATS)
Inconclusive results are not listed. Entries that show only a call come without a potency. Active and inactive are the calls of the source. Calls come from the whole dose curve; as a rule, active = well fitted curve in the direction sought with a large enough effect; inconclusive = small, poorly fitted or top-dose-only effect, or another doubt; inactive = no such curve, though single readings can be large or run the other way.

What was measured:
[1] = biological target: Nuclear receptor subfamily 1 group I member 3 (Homo sapiens) (UniProt Q14994); experiment: Primary qHTS for antagonist of constitutive androstane receptor (CAR) against the NCATS DSHEA and TCM libraries (AID 1794836); note: series mostly up to about 40 µM
Outline: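 HepG2 cells stably carrying hCAR and a CYP2B6 luciferase reporter (2,500 cells/well) attached for 5 h, then received compounds with 48 uM CITCO for 24 h at 37C. ONE-Glo luminescence read antagonism; CellTiter-Fluor (405/540 nm) gave viability.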

[2] = KB-8-5-11 P-gp reporter qHTS against the NCATS DSHEA and TCM libraries (AID 1919977)
Outline: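 CellTiter-Glo luminescence after ~72 h exposure at 37C gave viability of KB-8-5-11 cells, the P-gp-overexpressing subline. Substances were titrated; colchicine was omitted from assay medium.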

Sequence of Nuclear receptor subfamily 1 group I member 3 (Homo sapiens) (Q14994 whole entry, looked up): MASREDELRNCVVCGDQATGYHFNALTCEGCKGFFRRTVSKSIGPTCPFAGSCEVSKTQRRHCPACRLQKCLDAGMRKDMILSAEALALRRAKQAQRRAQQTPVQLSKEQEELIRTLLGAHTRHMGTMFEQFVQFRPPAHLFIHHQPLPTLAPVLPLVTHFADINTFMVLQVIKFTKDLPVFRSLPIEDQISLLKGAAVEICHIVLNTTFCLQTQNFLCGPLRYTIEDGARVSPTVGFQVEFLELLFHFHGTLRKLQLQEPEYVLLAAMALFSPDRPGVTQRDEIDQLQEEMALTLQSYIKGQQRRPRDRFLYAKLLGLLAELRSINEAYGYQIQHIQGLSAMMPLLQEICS

| Compound | Potency [1] | Potency [2] |
| --- | --- | --- |
| O=c1ccc2ccc(O)cc2o1 | inactive | inactive |
| O=C(/C=C/c1ccc(O)c(O)c1)O[C@@H]1CC(C(=O)O)=C[C@@H](O)[C@H]1O | inactive | inactive |
